PubChem BioAssay (NCI)
About 79,000 compounds went through this panel and 15% of them were active in at least one assay; those are over-represented in the sample as a whole. No stated cut-off is given here; in the data, active means growth inhibition above about 70%; inactive means the rest.

Tests used:
[1] = NCI Yeast Anticancer Drug Screen. Data for the rad50 strain (AID 155);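 further: 0% = growth of vehicle-only cultures of the same strain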; conditions: S. cerevisiae rad50 strain growth inhibition; at 50.0 µM; stronger effect = higher value
Outline: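 Cells are treated with compound, grown, and their growth is then scored against vehicle-only cultures of the same repair-deficient yeast strain.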

[2] = NCI Yeast Anticancer Drug Screen. Data for the mec2-1 strain (AID 157); conditions: S. cerevisiae mec2-1 strain, at 50.0 µM, stronger effect = higher value
Outline: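 Mutant yeast (mec2-1) grown with compound; growth inhibition relative to vehicle control reported.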

[3] = NCI Yeast Anticancer Drug Screen. Data for the sgs1 mgt1 strain (AID 161);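 further: 0% = growth of cultures given vehicle only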; conditions: S. cerevisiae sgs1 mgt1 strain, at 50.0 µM, stronger effect = higher value
Outline: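 Growth of a repair-deficient yeast mutant was monitored after compound treatment and expressed as inhibition relative to vehicle-treated cultures.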

[4] = NCI Yeast Anticancer Drug Screen. Data for the cln2 rad14 strain (AID 165);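 further: 0% = growth equal to vehicle treated cultures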; conditions: S. cerevisiae cln2 rad14 strain, at 50.0 µM, stronger effect = higher value
Outline: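 Readout is yeast growth inhibition versus vehicle-treated controls, using a strain with cln2 and rad14 alterations exposed to compound.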

[5] = NCI Yeast Anticancer Drug Screen. Data for the bub3 strain (AID 167); conditions: S. cerevisiae bub3 mutant strain, at 50.0 µM, stronger effect = higher value
Outline: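 Part of a panel of yeast mutants defective in DNA damage repair or cell cycle regulation. Each strain is grown with compound, and inhibition is calculated relative to solvent-treated cultures.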

[6] = NCI Yeast Anticancer Drug Screen. Data for the mlh1 rad18 strain (AID 175); conditions: S. cerevisiae mlh1 rad18 strain growth inhibition; at 50.0 µM; stronger effect = higher value
Outline: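 Genetically defined yeast (DNA repair-deficient) exposed to compounds; growth inhibition determined relative to vehicle.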

Measured: growth inhibition

COc1ccc2nccc(Cl)c2c1
inactive: [1] 12.2% | [2] 12.3% | [3] 1.6% | [4] -6.55% | [5] 15.2% | [6] 6.45%

NNC(=Nc1ccccc1)SCc1ccccc1
inactive: [1] 3.05% | [2] 0.5% | [3] 23.4% | [4] 7.75% | [5] 20.2% | [6] -30.9%

O=C(O)CNC(=O)CNC(=O)CNC(=O)CNC(=O)CNC(=O)OCc1ccccc1
inactive: [1] 38.2% | [2] -0.25% | [3] 15.2% | [4] 28.1% | [5] -0.95% | [6] 17.4%

Nc1nc(N)c2cc(S(=O)(=O)c3ccccc3)ccc2n1
inactive: [1] 26.1% | [2] 8.7% | [3] -8.9% | [4] -4.55% | [5] -26.1% | [6] -40.5%

CCOC(=O)C(C)Oc1ccc(Cl)cc1 (configuration not stated)
inactive: [1] -7.85% | [2] -14.9% | [3] -13.1% | [4] -44.1% | [5] -6.3% | [6] 1.8%

O=C(O)c1ccc(NC(=S)Nc2ccc(C(=O)O)cc2)cc1
inactive: [1] -13.5% | [2] -0.15% | [3] 19.9% | [4] -7.4% | [5] -6.15% | [6] -22.9%

CC12CCC3c4ccc(O)cc4CCC3C1CC(OC1OC(C(=O)O)C(O)C(O)C1O)C2O (configuration not stated)
inactive: [1] 31.6% | [2] 5.9% | [3] 13.5% | [4] 2.4% | [5] 2.4% | [6] 22.2%

CCOC(=O)CN1CCC(C(=O)OCC)CC1
inactive: [1] 7.75% | [2] -27% | [3] 20.6% | [4] 12.9% | [5] -3.05% | [6] 20.8%

CN(C)CCN1CCCN(C)CC1
inactive: [1] -14.9% | [2] -13.8% | [3] -4.25% | [4] -17.2% | [5] -25.3% | [6] 5.4%

O=[N+]([O-])c1ccc(SC2OC(CO)C(O)C(O)C2O)c([N+](=O)[O-])c1 (configuration not stated)
inactive: [1] 2.05% | [2] 29.4% | [3] 3.95% | [4] -14.2% | [5] -5.35% | [6] 20.8%

COc1ccc(/C=C/c2cc(O)cc(OC3OC(CO)C(O)C(O)C3O)c2)cc1O (configuration not stated)
inactive: [1] -2.4% | [2] 10.5% | [3] -5.5% | [4] 7.55% | [5] 8.7% | [6] 10.8%

CCCCCCCCCCCC1=C(O)C(=O)C(I)=C(O)C1=O
inactive: [1] 63.2% | [2] 58.5% | [3] 63.1% | [4] 51.3% | [5] 14.4% | [6] 54.7%

CN1CC(CN2CCCCCC2)C(O)C(c2ccccc2)C1 (configuration not stated)
inactive: [1] 1.7% | [2] -7.1% | [3] 18% | [4] 7.85% | [5] -1.5% | [6] 27.6%

C#CC(C)(C)CC
inactive: [1] 21.4% | [2] -16.4% | [3] 8.35% | [4] 19.8% | [5] -8.1% | [6] 17.4%

C=CCOc1cc2c(cc1C(C)c1ccc(OCC)c(C)c1)OCO2 (configuration not stated)
inactive: [1] 4.35% | [2] -8.95% | [3] -4.85% | [4] -70.5% | [5] 7.15% | [6] -1.6%

Cc1nc2ccc(Cl)c(Cl)c2s1
inactive: [1] 2% | [2] -16.3% | [3] -3% | [4] -26% | [5] 6.65% | [6] -10.4%

CC(C)(C(=O)c1cccnc1)c1cccnc1
inactive: [1] 4.25% | [2] -9.25% | [3] 17.1% | [4] 2.3% | [5] 17.1% | [6] 12.7%

ON=C(C1CCCCC1)C1CCCCC1
inactive: [1] -7.35% | [2] -29.1% | [3] -13% | [4] -37.6% | [5] -18.3% | [6] -32.9%

S=C(Cc1ccccc1)Nc1ccccc1
inactive: [1] 12.1% | [2] -18.5% | [3] 14.1% | [4] -22.9% | [5] -25.4% | [6] 3.3%

O=C1CSC(=S)N1
inactive: [1] -8.05% | [2] -7.9% | [3] 13.3% | [4] 10.8% | [5] -7.15% | [6] 20.9%

CC(C)(C)NC(=O)c1cccc(C(N)=O)n1
inactive: [1] -10.4% | [2] -16.1% | [3] -11.8% | [4] -21.6% | [5] -4.25% | [6] -0.6%

N#Cc1c(N)nc2c(c(-c3ccc(Cl)cc3)nn2-c2ccccc2)c1C#N
inactive: [1] -2.45% | [2] -17.4% | [3] -34.8% | [4] 11.1% | [5] -23.9% | [6] 6.1%

CCCCCCCN(CCCCCCC)CC(O)c1cc2ccccc2c2cc(Br)ccc12 (configuration not stated)
inactive: [1] -52.9% | [2] -33% | [3] -41% | [4] -25% | [5] -69.1% | [6] -109%

O=P(c1ccccc1)(c1ccccc1)C(O)c1ccncc1 (configuration not stated)
inactive: [1] 1.8% | [2] -17.2% | [3] -0.15% | [4] 10.9% | [5] -23% | [6] -10.9%

CCCOC(=O)c1cc(O)ccc1O
inactive: [1] 1.15% | [2] -0.45% | [3] 14.9% | [4] -17.6% | [5] -2.55% | [6] -1.7%

CCCN(Cc1ccccc1)CC(O)c1ccc(Cl)cc1 (configuration not stated)
inactive: [1] 0.95% | [2] 3.5% | [3] 32.2% | [4] 2.95% | [5] 32.9% | [6] 20.1%

C/C(=N\NC(=S)N1CCC(C2CCN(C(=S)N/N=C(\C)c3ccccn3)CC2)CC1)c1ccccn1
inactive: [1] 32.4% | [2] 15.5% | [3] 60.1% | [4] 45.2% | [5] 63.9% | [6] -27.4%

C=CCSc1ncnc2nc[nH]c12
inactive: [1] 7.9% | [2] -1.3% | [3] 1.55% | [4] -3.15% | [5] -0.45% | [6] 9.1%

Nc1ncnc2c1nnn2CC(O)CO (configuration not stated)
inactive: [1] -36% | [2] -19.2% | [3] -17.4% | [4] -25.5% | [5] -2.9% | [6] 5.2%

[B-][N+]1(C)CC[N+]([B-])(C)CC1 (configuration not stated)
inactive: [1] -0.6% | [2] 5.8% | [3] -7% | [4] 16.1% | [5] -5.65% | [6] -11.6%

CNC(=S)NC
inactive: [1] 11.9% | [2] 11.1% | [3] 13.4% | [4] -51.1% | [5] 0.2% | [6] -13.8%

CN(C)c1cc(N(C)C)c2cc(C#N)ccc2n1
inactive: [1] 15.4% | [2] 3.05% | [3] 17.2% | [4] -5.45% | [5] 0.9% | [6] 5.75%

CN(NC(=O)c1ccccc1)C(=O)c1ccccc1
inactive: [1] 15.6% | [2] 7.4% | [3] 11.6% | [4] -15% | [5] 6.05% | [6] 3.75%

S=c1nc[nH]c2nc[nH]c12
inactive: [1] -18% | [2] 0.25% | [3] -6.75% | [4] -66.5% | [5] 10.8% | [6] 20.1%

Cc1cc2c(=O)cc(-c3ccncc3)oc2c(C(=O)O)c1C
inactive: [1] 20.7% | [2] 0.2% | [3] -10.3% | [4] 20.5% | [5] 26.9% | [6] -5.5%

CCOC(=O)C(/C=N\c1[nH]ncc1C#N)=C(/C(=O)OCC)c1ccc(O)cc1
inactive: [1] 4.55% | [2] 5.9% | [3] -13.7% | [4] -21.2% | [5] -3% | [6] 15.4%

COC(=O)Nc1cc2c3c(c1)CCCN3CCC2
inactive: [1] -6.35% | [2] -4.05% | [3] -2.2% | [4] -10.2% | [5] 10.1% | [6] 1.8%

CCOC(=O)CNC(=O)CCC(=O)OC
inactive: [1] -11% | [2] -4.8% | [3] 17.4% | [4] -10.6% | [5] 5.55% | [6] -9.1%

COc1ccc(CCNC(=O)Cc2ccc(Cl)cc2)cc1OC
inactive: [1] 3.65% | [2] -4.65% | [3] -9.7% | [4] 4.2% | [5] -5.75% | [6] 0.2%

CCNCc1ccccc1
inactive: [1] -18.2% | [2] -0.25% | [3] -22.1% | [4] -66.5% | [5] -10.9% | [6] -18.8%

CCCCCCCCCCCCCCCC(=O)CCCCCCCCCCCCCCC
inactive: [1] 21.1% | [2] -15.9% | [3] 6.35% | [4] -3.8% | [5] -0.95% | [6] 28.9%

COc1ccc([N+](=O)[O-])c(OC)c1
inactive: [1] 4.4% | [2] -19.1% | [3] -30.9% | [4] 17.2% | [5] -23.4% | [6] 9.05%
